# Results: PubChem BioAssay
# Values joined by “and” are separate entries in the source; they are usually repeats but may differ in a detail not shown here. Equal entries are not always repeated. Inconclusive results are not listed. For some assays here: Results with a measured potency or affinity are listed apart. Active and inactive are the calls of the source. Unless noted, the rule behind the calls is not given here.
# Key:
# [1] = restoration of touch response, mutant HTT neurons – whole organism, C. elegans mechanosensory neurons, N-terminal huntingtin (AID 1599); conditions: C. elegans polyQ-huntingtin mechanosensory neurons, stronger effect = higher value
# [2] = GFP-Q80 aggregate reduction, neuronal-like cells, cell-based, NGF-treated PC12, GFPQ80 (AID 1614); conditions: PC12 NGF-treated GFP-polyQ80 inclusion reduction;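 note: lower means fewer inclusions and 0 means no inclusions at all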
# [3] = 75Q-TubH aggregate inhibition, S. cerevisiae, yeast (AID 1616); conditions: S. cerevisiae 75Q-TubH polyglutamine aggregation suppression; stronger effect = higher value
# [4] = compounds altering viability of human ES cells (AID 493140); conditions: human embryonic stem cell survival screen; stronger effect = higher value;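 note: cells exposed to compounds for four days before counting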
# [5] = viability loss in pontine glioma line – cell-based, SU-DIPG-XVII, MIPE5.0, CellTiter-Glo, qHTS, dose response (AID 1347060; cut-off not given, nearly all actives have AC50 up to about 26 µM;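 for AC50: cells exposed to compound for 48 hours before viability readout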); conditions: CellTiter-Glo ATP luminescence
# [6] = viability loss in pontine glioma line – cell-based, SU-DIPG-IV, MIPE4.0, CellTiter-Glo, qHTS, dose response (AID 1347063; cut-off not given, nearly all actives have AC50 up to about 30 µM;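 note: compound exposure lasted 48 hours before the viability readout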); conditions: CellTiter-Glo ATP luminescence
# [7] = viability loss in pontine glioma line – cell-based, SU-DIPG-XXV, MIPE5.0, CellTiter-Glo, qHTS, dose response (AID 1347065; cut-off not given, nearly all actives have AC50 up to about 26 µM;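 note: cells exposed to compound for 48 hours before ATP readout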); conditions: CellTiter-Glo ATP luminescence
# [8] = growth inhibition of DIPG cells – cell-based, MIPE4.0 library, CellTiter-Glo luminescence, qHTS (AID 1347066; cut-off not given, nearly all actives have AC50 up to about 30 µM;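 note: cells exposed to compound for 48 hours before readout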); conditions: SU-DIPG-VI viability, CellTiter-Glo ATP luminescence
# [9] = JHH-DIPG-1 glioma cell viability, MIPE5.0 library, CellTiter-Glo luminescence, qHTS (AID 1347067; cut-off not given, nearly all actives have AC50 up to about 26 µM;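 note: cells exposed to compound for 48 hours before readout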); conditions: JHH-DIPG-1 glioma viability, CellTiter-Glo ATP luminescence
# [10] = growth inhibition of DIPG cells – cell-based, MIPE5.0 library, qHTS (AID 1347068; cut-off not given, nearly all actives have IC50 up to about 30 µM); conditions: SU-DIPG-XXV viability
# [11] = test system: Hepatitis C virus NS3 helicase; assay: blockers of NS3h binding to ssDNA – biochemical, fluorescence polarization, LOPAC1280 library, primary screen (AID 687035; in the data active = inhibition above about 37%); conditions: Purified HCV NS3 helicase, Cy5-dT15 ssDNA binding fluorescence polarization; stronger effect = higher value; concentration not given here
# [12] = compounds altering Cy5-DNA-NS3h complex signal – biochemical, LOPAC1280, artefact control for HCV NS3 helicase inhibitor project (AID 687037); conditions: Cy5-DNA-NS3h complex fluorescence interference counterscreen
# [13] = viability loss in pontine glioma line – cell-based, SU-DIPG-XIII, MIPE4.0, CellTiter-Glo, qHTS, dose response (AID 1347061; cut-off not given, nearly all actives have AC50 up to about 37 µM;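 note: cells exposed to compound for 48 hours before readout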); conditions: CellTiter-Glo ATP luminescence
# [14] = viability loss in pontine glioma line – cell-based, JHH-DIPG-1, MIPE4.0, CellTiter-Glo, qHTS, dose response (AID 1347062; cut-off not given, nearly all actives have AC50 up to about 27 µM;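 for AC50: cells exposed to compound for two days before readout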); conditions: JHH-DIPG-1 viability, CellTiter-Glo ATP luminescence
# [15] = blockers of cellular phospholipid synthesis – cell-based, LOPAC library, screen 4, primary screen (AID 1347384); conditions: animal cells, phospholipid biosynthesis inhibition screen; at 10 µM
# [16] = growth inhibition, single agents and combos, LFS_MB_1R, cell-based, cisplatin or BGB combos, synergistic combos for chromothripsis tumors (AID 1671452; in the data active = inhibition above about 80%;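 note: cells exposed for 96 hours before readout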); conditions: LFS_MB_1R medulloblastoma cells, stronger effect = higher value
# [17] = growth inhibition, MDA-MB-436, cell-based, BGB or cisplatin combos, synergistic combos for chromothripsis tumors (AID 1671458); conditions: MDA-MB-436 breast carcinoma growth inhibition, drug combinations, stronger effect = higher value;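 note: cells exposed for 96 hours; 0% = vehicle DMSO and 100% = killing by high DMSO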
# [18] = BT084 cell growth, single and combined drugs, ICGC_MB145, cisplatin and BGB IC40 combos (AID 1671461; in the data active = inhibition above about 80%;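 note: cells exposed to drugs for 96 hours; 0% = vehicle DMSO and 100% = high DMSO full killing control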); conditions: BT084 medulloblastoma cells, drug combinations, stronger effect = higher value
# [19] = RCMB18 cell growth, single agent and combined, cisplatin and BGB IC40 combos (AID 1671462; in the data active = inhibition above about 80%;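 note: cells exposed to compound for four days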); conditions: RCMB18 medulloblastoma cells, stronger effect = higher value
# [20] = CRL1545 cell growth, single agent and combined, cisplatin and BGB IC20 combos (AID 1671464; in the data active = inhibition above about 80%;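 note: cells exposed to compound for 96 hours before readout; 0% = vehicle DMSO and 100% = high DMSO killing control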); conditions: CRL1545 osteosarcoma cells, stronger effect = higher value
# [21] = measured here: combination with cisplatin, at 0.5 µM
smiles,measurement,setting,value
CN(C)CCOC(c1ccc(Cl)cc1)c1ccccn1 (configuration not stated),rescue above control,[1],-1.97
same,inclusion score,[2],2
same,aggregation suppression score,[3],1.21
same,survival,[4],2.92 (inactive)
Cc1ccc(C)c(OCCCC(C)(C)C(=O)O)c1,rescue above control,[1],6.5
same,inclusion score,[2],2
same,aggregation suppression score,[3],-0.02
same,survival,[4],20.8 (inactive)
same,outcome,[5],inactive
same,outcome,[6],inactive
same,outcome,[7],inactive
same,outcome,[8],inactive
same,outcome,[9],inactive
same,outcome,[10],inactive
Cc1cn([C@H]2C[C@H](N=[N+]=[N-])[C@@H](CO)O2)c(=O)[nH]c1=O,rescue above control,[1],1.62
same,inclusion score,[2],2
same,aggregation suppression score,[3],1.12
same,outcome,[6],inactive
same,outcome,[8],inactive
OC(CCN1CCCC1)(c1ccccc1)C1CCCCC1 (configuration not stated),rescue above control,[1],0.33
same,inclusion score,[2],2
same,aggregation suppression score,[3],1.66
same,survival,[4],7.33 (inactive)
NC(=O)c1cnccn1,rescue above control,[1],-9.49
same,inclusion score,[2],2
same,aggregation suppression score,[3],0.921
same,survival,[4],19.9 (inactive)
same,inhibition,[11],1% (inactive)
same,fluorescence ratio (interference),[12],1 (inactive)
same,AC50,[13],18700 nM (active)
same,outcome,[14],inactive
same,outcome,[6],inactive
same,outcome,[7],inactive
same,outcome,[9],inactive
same,outcome,[10],inactive
same,outcome,[15],inactive
N[C@@H](C(=O)N[C@@H]1C(=O)N2C(C(=O)O)=C(Cl)CS[C@H]12)c1ccccc1,survival,[4],9 (inactive) and 6.75 (inactive)
same,outcome,[13],inactive
same,outcome,[14],inactive
same,outcome,[6],inactive
COc1ccc(OC)c(C(O)CNC(=O)CN)c1 (configuration not stated),rescue above control,[1],-4.55
same,inclusion score,[2],2
same,aggregation suppression score,[3],1.16
same,survival,[4],18.8 (inactive)
Nc1ncn([C@@H]2O[C@H](CO)[C@@H](O)[C@H]2O)c(=O)n1,rescue above control,[1],17.7
same,aggregation suppression score,[3],1.25
same,inhibition,[11],-1% (inactive)
same,fluorescence ratio (interference),[12],0.9 (inactive)
same,AC50,[5],1480 nM (active)
same,AC50,[14],2960 nM (active)
same,AC50,[6],935 nM (active)
same,AC50,[7],2090 nM (active)
same,AC50,[9],7420 nM (active)
same,outcome,[15],inactive
NS(=O)(=O)c1cc2c(cc1Cl)NC=NS2(=O)=O,rescue above control,[1],7.98
same,inclusion score,[2],2
same,aggregation suppression score,[3],1.42
same,survival,[4],13.6 (inactive)
same,inhibition,[11],-2% (inactive)
same,fluorescence ratio (interference),[12],0.9 (inactive)
same,outcome,[5],inactive
same,outcome,[14],inactive
same,outcome,[6],inactive
same,outcome,[7],inactive
same,outcome,[8],inactive
same,outcome,[9],inactive
same,outcome,[10],inactive
same,outcome,[15],inactive
NCc1ccc(S(N)(=O)=O)cc1,rescue above control,[1],-7.83
same,inclusion score,[2],2
same,aggregation suppression score,[3],1.05
same,survival,[4],13.4 (inactive)
Cc1ncc([N+](=O)[O-])n1CC(C)O (configuration not stated),outcome,[5],inactive
same,outcome,[14],inactive
same,outcome,[6],inactive
same,outcome,[8],inactive
same,outcome,[9],inactive
same,outcome,[10],inactive
COc1cc2nc(N(C)CCCNC(=O)C3CCCO3)nc(N)c2cc1OC (configuration not stated),survival,[4],6.42 (inactive)
same,inhibition,[11],-3% (inactive)
same,fluorescence ratio (interference),[12],1 (inactive)
same,outcome,[13],inactive
same,outcome,[14],inactive
same,outcome,[8],inactive
same,outcome,[15],inactive
O=S(=O)(O)CCS,rescue above control,[1],-8.48
same,inclusion score,[2],2
same,aggregation suppression score,[3],1.35
same,outcome,[5],inactive
same,outcome,[14],inactive
same,outcome,[6],inactive
same,outcome,[7],inactive
same,outcome,[8],inactive
same,outcome,[9],inactive
same,outcome,[10],inactive
O=c1[nH]cc(F)c(=O)[nH]1,rescue above control,[1],-13.1
same,inclusion score,[2],2
same,aggregation suppression score,[3],0.203
same,inhibition,[11],-1% (inactive)
same,fluorescence ratio (interference),[12],1 (inactive)
same,outcome,[13],inactive
same,outcome,[14],inactive
same,outcome,[7],inactive
same,outcome,[8],inactive
same,outcome,[9],inactive
same,outcome,[10],inactive
same,outcome,[15],inactive
same,inhibition,[16]; at 0.5 µM,-23.7% (inactive)
same,inhibition,"[16]; measured here: combination with BGB IC40, at 0.05 µM",-2.27%
same,inhibition,[16]; [21],11.9%
same,inhibition,"[16]; measured here: combination with cisplatin, at 5 µM",-15.5%
same,inhibition,[17]; at 0.5 µM,-17.3% (inactive)
same,inhibition,"[17]; measured here: BGB combination, at 0.5 µM",-27.5%
same,inhibition,"[17]; measured here: BGB combination, at 5 µM",-5.42%
same,inhibition,"[17]; measured here: cisplatin combination, at 0.5 µM",-20.4%
same,inhibition,"[17]; measured here: cisplatin combination, at 5 µM",36.2%
same,inhibition,[18]; at 0.5 µM,-4.41% (inactive)
same,inhibition,"[18]; cisplatin combination, at 0.5 µM",-0.838%
same,inhibition,"[18]; cisplatin combination, at 5 µM",-20.1%
same,inhibition,"[18]; measured here: BGB IC40 combination 0.05 uM, at 0.05 µM",2.5%
same,inhibition,"[18]; single agent, at 5 µM",-0.674%
same,inhibition,[19]; at 0.5 µM,3% (inactive)
same,inhibition,"[19]; cisplatin combo, at 5 µM",11.8%
same,inhibition,"[19]; measured here: BGB IC40 combination, at 0.05 µM",-17.4%
same,inhibition,[19]; [21],13.9%
same,inhibition,"[19]; single agent, at 5 µM",7.41%
same,inhibition,[20]; at 0.5 µM,-41.5% (inactive)
same,inhibition,"[20]; measured here: with BGB IC20 combination, at 0.5 µM",-0.875%
same,inhibition,"[20]; measured here: with cisplatin IC20 combination, at 0.5 µM",-61.8%
same,inhibition,"[20]; single agent, at 0.05 µM",-3.52%
same,inhibition,"[20]; single agent, at 5 µM",15.8%
COC(=O)Nc1nc2ccc(C(=O)c3ccccc3)cc2[nH]1,rescue above control,[1],-9.11
same,aggregation suppression score,[3],0.598
same,survival,[4],1 (inactive)
same,AC50,[5],93.4 nM (active)
same,AC50,[13],18700 nM (active)
same,AC50,[7],332 nM (active)
same,outcome,[8],inactive
same,AC50,[9],468 nM (active)
COC1=CC(=O)C[C@@H](C)[C@]12Oc1c(Cl)c(OC)cc(OC)c1C2=O,rescue above control,[1],-5.31
same,inclusion score,[2],2
same,aggregation suppression score,[3],1.07
C/C=C/C(=O)N(CC)c1ccccc1C,survival,[4],6.17 (inactive)
same,outcome,[5],inactive
same,outcome,[14],inactive
same,outcome,[8],inactive
same,outcome,[9],inactive
same,outcome,[10],inactive
NS(=O)(=O)c1cc(C2(O)NC(=O)c3ccccc32)ccc1Cl (configuration not stated),rescue above control,[1],-4.25
same,inclusion score,[2],2
same,aggregation suppression score,[3],1.49
same,survival,[4],4.42 (inactive)
